From PubChem BioAssay
hiPSC survival = hiPSC single-cell survival enhancement; ATPlite luminescence; 100% = ROCK inhibitor wells, 0% = DMSO; survival enhancement, % at 20 µM; 360,000 compounds, 0.044% hits; AID 602274; in the data active = survival enhancement above about 18%;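 note: cells exposed to compounds for 16 hours before the ATP read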
DAGLB inhibitor = blocks human DAGLB lipase activity; HEK293T DAGLB membrane lysate, EnzChek fluorogenic substrate; inhibition, % at 5.17 µM; 340,000 compounds, 0.059% hits; in the data active = inhibition above about 34%
Target sequence (Q8NCG7 whole entry, looked up): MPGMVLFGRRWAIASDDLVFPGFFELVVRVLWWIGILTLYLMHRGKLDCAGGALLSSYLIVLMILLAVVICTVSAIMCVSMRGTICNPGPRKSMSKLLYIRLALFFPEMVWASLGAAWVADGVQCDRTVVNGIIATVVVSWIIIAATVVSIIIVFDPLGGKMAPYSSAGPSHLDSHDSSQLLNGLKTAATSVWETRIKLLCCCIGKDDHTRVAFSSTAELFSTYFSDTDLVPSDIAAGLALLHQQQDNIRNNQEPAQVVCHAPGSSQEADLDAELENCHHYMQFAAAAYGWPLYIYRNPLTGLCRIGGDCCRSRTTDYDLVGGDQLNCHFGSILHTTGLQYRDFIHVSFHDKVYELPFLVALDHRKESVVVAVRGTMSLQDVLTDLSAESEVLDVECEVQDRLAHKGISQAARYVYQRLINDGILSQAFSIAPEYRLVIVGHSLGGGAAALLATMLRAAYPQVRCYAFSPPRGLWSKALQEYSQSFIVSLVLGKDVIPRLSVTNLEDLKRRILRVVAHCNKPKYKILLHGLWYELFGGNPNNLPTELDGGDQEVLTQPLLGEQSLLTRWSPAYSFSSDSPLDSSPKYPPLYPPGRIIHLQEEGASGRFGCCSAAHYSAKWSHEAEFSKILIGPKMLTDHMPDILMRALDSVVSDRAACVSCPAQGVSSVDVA
ANO1 block = inhibitors of mouse TMEM16A calcium-activated chloride channel; Q8BHY3; HEK293 TMEM16A/YFP iodide influx fluorescence, ionomycin; normalized B-score (activity score, 25-100; higher = stronger inhibition) at 10 µM; 310,000 compounds, 1.2% hits; AID 588511;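 active = ratio plate-corrected score three or more library SD toward inhibition, starting fluorescence score within five deviations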;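 note: score derived from kinetic fluorescence span divided by baseline fluorescence per well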
ABCB6 inh 2 = human ABCB6 transporter inhibition | 360,000 compounds, 0.19% hits | fluorescence ratio to DMSO, % at 10 µM | AID 602162 | K562-ABCB6 porphyrin accumulation, flow cytometry, 1 h; hits give low values;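 active = fluorescence ratio to DMSO below 75%, the collection mean minus 3 SD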;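 note: signal is porphyrin accumulated inside mitochondria; lower ratio means ABCB6 inhibition with less porphyrin fluorescence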
TMEM16A act = activates or potentiates the mouse TMEM16A chloride channel | B-score at 10 µM | Q8BHY3 | HEK293 TMEM16A/YFP-H148Q/I152L, iodide quench fluorescence; hits give low values | AID 623877 | 340,000 compounds, 0.3% hits;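 active = fluorescence-ratio B-score plate-corrected deviation score at least 3 library SD below zero, with starting fluorescence score within 5 deviations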;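 note: channel opened by trigger with iodide after compound preincubation; score built on the fluorescence ratio of max minus min over baseline; more negative score means more quench and so TMEM16A activation or potentiation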
ABCB6 inh CP1 = human ABCB6 transporter inhibition | shares compounds with ABCB6 inh 2 | K562-ABCB6 porphyrin accumulation, flow cytometry, 1 h; hits give low values | ratio response (% of DMSO), % at 10 µM | 700 tested, under 10 active | AID 602430;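 active = repeat-averaged ratio response below 75% of DMSO, the collection mean minus 3 SD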;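 note: median porphyrin fluorescence at 575 nm with 488 nm excitation from mitochondria; lower ratio means less porphyrin signal so ABCB6 inhibition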
Of the large screens only hits and unclear results are named; the others gave an inactive call (follow-up assays come after a bar, where shown). The list is not random: actives were taken first. Their share in the collection is about 1.5%.

O=C1C=CC(=O)N1Cc1ccccn1	none (no result: ANO1 block)
CCN(CC)c1ccc(C(=O)NNC(=O)CCNC(=O)c2ccccc2)cc1	none (no result: ANO1 block)
CN(C)c1ccc(C(O)P(=O)(OCc2ccccc2)c2ccc(N(C)C)cc2)cc1 (stereo unspecified)	none (no result: DAGLB inhibitor)
Cc1occc1C(=O)Nc1nnc(C(F)(F)F)s1	none
Cc1cc(=O)n2[nH]c(C)c(-c3ccccc3)c2n1	none
N#Cc1c2n(c3c(=O)n(Cc4ccccc4)cnc13)CCCC2	ABCB6 inh 2 55 | ABCB6 inh CP1 inactive
COc1ccc(-c2ccc(C(=O)NCc3ccncc3)c3occc23)c(C)c1	ABCB6 inh 2 69 (no result: DAGLB inhibitor, ANO1 block, TMEM16A act) | ABCB6 inh CP1 inactive
O=C(Cn1cc(C(=O)c2cccs2)c2ccccc21)NC1CCCCC1	ABCB6 inh 2 60 | ABCB6 inh CP1 inactive
Cc1ccccc1C(=O)N1CCC(C(=O)Nc2nccs2)CC1	none
O=c1onc(-c2ccccc2Cl)n1-c1ccccc1Cl	none
Cc1cc(NC(=O)CSc2nnnn2-c2ccc(C)c(Cl)c2)no1	ABCB6 inh 2 72 | ABCB6 inh CP1 inactive
O=C(CCc1nc(-c2ccccc2Cl)no1)NC1CCCCC1	ABCB6 inh 2 73 | ABCB6 inh CP1 inactive
O=C(c1[nH]c(C(F)(F)F)nc1-c1ccccc1)N1CCN(c2c(Cl)cncc2Cl)CC1	none (no result: DAGLB inhibitor, ANO1 block, TMEM16A act)
CC(C)CN(C(=O)CCC(=O)OCC(=O)N(C)c1ccccc1)c1c(N)n(CC(C)C)c(=O)[nH]c1=O	none | ABCB6 inh CP1 inactive
Cc1ccc(OCC(=O)Nc2ccncc2)cc1C	ABCB6 inh 2 74 (no result: ANO1 block, TMEM16A act) | ABCB6 inh CP1 inactive
CCCCCN(C(=O)CCC(=O)OC(C)C(=O)c1ccc(CC)cc1)c1c(N)n(CCCC)c(=O)[nH]c1=O (stereo unspecified)	none (no result: ANO1 block) | ABCB6 inh CP1 inactive
Cn1c(=O)c2cc(NC(=O)NCCc3cccs3)ccc2n1-c1ccc(C(C)(C)C)cc1	none (no result: DAGLB inhibitor, ANO1 block, TMEM16A act)
COC(=O)c1c(C)[nH]c(C(=O)OCC(=O)N(CC(C)C)c2c(N)n(Cc3ccccc3)c(=O)[nH]c2=O)c1C	none
O=C(CSc1nnc(NC(=O)C2CC2)s1)Nc1cccc(F)c1	none
CC(C)OCCCn1c(SC(C)C(=O)NC2CC2)nc2ccccc2c1=O (stereo unspecified)	none
CC(C)NS(=O)(=O)c1ccc(OCC(=O)Nc2ccc3c(c2)OCO3)c(Cl)c1	none
CCCC(C(=O)NC1CCCC1)N(Cc1ccccc1)C(=O)c1snc(C(N)=O)c1N (stereo unspecified)	ABCB6 inh 2 67 | ABCB6 inh CP1 inactive
Cc1cccc(C)c1OCC(=O)Nc1ccc2c(c1)C(=O)NC2=O	none
CC(O)c1cccc(NC2=CC(=O)CC(C)(C)C2)c1 (stereo unspecified)	ABCB6 inh 2 64 | ABCB6 inh CP1 inactive
CC1(C)CC(=O)C2=C(C1)c1c(ccc3ccccc13)NC2c1ccc(C(=O)O)cc1 (stereo unspecified)	none
COc1ccc(NC(=O)CN(C)CC(=O)Nc2cccc(F)c2)cc1S(=O)(=O)N1CCCCC1	none (no result: ANO1 block)
CC(C)(C)c1ccc(C2CC2C(=O)N/N=C\c2ccc[nH]2)cc1 (stereo unspecified)	none
CC(C)C[C@H]1COc2cc(N3CCC[C@@H]3CO)ccc2S(=O)(=O)N1	none (no result: DAGLB inhibitor, ANO1 block, TMEM16A act)
COCCSc1nnc(NC(=O)c2ccc([N+](=O)[O-])cc2)s1	none
O=C(NCCc1ccccc1O)c1cc2c(cc1[N+](=O)[O-])OCO2	none (no result: ANO1 block)
Cc1ccsc1CNC(=O)C1(C)CCN1C(C)C (stereo unspecified)	ABCB6 inh 2 71 (no result: DAGLB inhibitor, ANO1 block, TMEM16A act) | ABCB6 inh CP1 inactive
COC(=O)c1ccc(NC(=S)N2CCN(CCO)CC2)cc1	none
CCC(=O)N1CCC(C)(C(=O)Nc2ccc3c(c2)OCO3)C1 (stereo unspecified)	none (no result: DAGLB inhibitor, ANO1 block, TMEM16A act)
CC(C)CC(=O)OCC(=O)Nc1ccccc1Sc1ccccc1	ABCB6 inh 2 74 | ABCB6 inh CP1 inactive
O=C(Nc1cccc(C(F)(F)F)c1)C1Cc2c(-c3ccccc3Oc3ccccc3)ccnc2O1 (stereo unspecified)	none (no result: DAGLB inhibitor, ANO1 block, TMEM16A act) | ABCB6 inh CP1 inactive
CC1CCCCC1NC(=O)c1cc2c(s1)CS(=O)(=O)C2 (stereo unspecified)	ABCB6 inh 2 71 | ABCB6 inh CP1 inactive
CCCN(CCC)CCCNC(=O)c1cc2cc3ccc(Cl)cc3nc2o1	ABCB6 inh 2 73 | ABCB6 inh CP1 inactive
COc1ccc(-c2cc(CCC(=O)N3CCN(c4cc(C)ccc4C)CC3)[nH]n2)cc1	none (no result: ANO1 block, TMEM16A act)
Cc1ccc2nc(NC(=O)CN3C(=O)NC4(CCCC4)C3=O)sc2c1	none
COc1ccccc1N1CCN(C(=O)COc2ccc(Cl)cc2Br)CC1	none
CC(C)NC(=O)N1Cc2cc(C(=O)NC3CCC3)nc(-c3cccc(-c4cncnc4)c3)c2[C@H]1CCO	none (no result: DAGLB inhibitor, ANO1 block, TMEM16A act)
CC(C)=CCC/C(C)=C/CNC(=O)C[C@H]1C[C@H](C(=O)N2CCOCC2)[C@@]2(CCC3CCCC3)c3[nH]c4cc(-c5ccco5)ccc4c3CCN2C1=O	none (no result: ANO1 block, TMEM16A act)
COc1ccccc1CN(C)C(=O)C(c1ccccc1)c1ccccc1	ABCB6 inh 2 73 | ABCB6 inh CP1 inactive
Cc1ccccc1N(Cc1ccccc1F)S(C)(=O)=O	ABCB6 inh 2 63 | ABCB6 inh CP1 inactive
CCOC(=O)c1cc(OC)c2cccc(CN3CCC(C)(C(=O)NCCOC)C3)c2c1 (stereo unspecified)	none (no result: DAGLB inhibitor, ANO1 block, TMEM16A act)
Cc1[nH]n(-c2ccccc2)c(=O)c1C=Nc1ccc2[nH]c(=O)[nH]c2c1	none
O=C(NC1CCCC1)c1ccc(COCC(F)(F)C(F)F)o1	ABCB6 inh 2 73 | ABCB6 inh CP1 inactive
Cc1ccc(S(=O)(=O)NC2CC(C)(C)NC(C)(C)C2)cc1C	none
CC1CC(C)CN(CCCNC(=O)CN2C(=O)CSc3ccc(S(=O)(=O)N4CCOCC4)cc32)C1 (stereo unspecified)	none
COc1ccccc1N(C)S(=O)(=O)c1ccc(C(=O)N2CCCC(C(F)(F)F)C2)cc1 (stereo unspecified)	ABCB6 inh 2 74 | ABCB6 inh CP1 inactive
Cc1cc(C)cc(OCc2ccc(C(=O)N3N=C(C(F)F)CC3(O)C(F)F)o2)c1 (stereo unspecified)	none | ABCB6 inh CP1 inactive
N#Cc1ccsc1NC(=O)COC(=O)c1ccc(NC(N)=O)cc1	ABCB6 inh 2 74 | ABCB6 inh CP1 inactive
Cc1ccc(-c2nc(N/N=C/c3ccccc3[N+](=O)[O-])c3ccccc3n2)cc1	ABCB6 inh 2 74 | ABCB6 inh CP1 inactive
CCCCCN(C(=O)CCC(=O)OCC(=O)c1ccc(CCC)cc1)c1c(N)n(CCCC)c(=O)[nH]c1=O	ABCB6 inh 2 73 | ABCB6 inh CP1 inactive
COc1ccccc1CNc1cccc(C)n1	none (no result: ANO1 block, TMEM16A act)
OC(Cc1cccnc1)c1ccccc1 (stereo unspecified)	none (no result: ANO1 block)
Cc1noc(C)c1COC(=O)c1cccc(S(=O)(=O)N2CCOCC2)c1	none
